# The list is not random: actives were taken first. Their share in the collection is about 2.3%.
# pAkt inh – inhibitors of Akt phosphorylation. Neuro2A IGF-stimulated pAkt S473 HTRF, 20 min; stronger effect = lower value. activity change, % for hits at 50 µM. 360,000 compounds, 0.32% hits. AID 651550; in the data active = activity change below about -80%; inconclusive = mostly about -51% to -80%; also: % is scaled to controls: 0 for no effect and ±100 for the full control effect
#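 Neuro2A cells in DMEM with 0.5% FBS, overnight at 37 deg C, given compound at single 50 µM final, then IGF (6 nM final) for 20 min at 37 deg C. Lysed; phospho-Akt Ser473 by HTRF after 24 h, 665/615 ratio.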
# Abeta rescue – A-beta toxicity reversal in yeast; yeast expressing A-beta42, growth rescue, OD600, 48 h; response scale: 0% DMSO, 100% iron-clioquinol control; Potency, µM (highest dose often 46.1 µM), most hits filed as activators; 410,000 compounds, 0.063% hits; also: potency is read from the fitted curve at half-maximal effect; nearly all actives have a fitted effect of over 55% in size
#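 Yeast growth medium received pinned compounds, then yeast cells expressing toxic A-beta were added; plates incubated at 30 C for 48 hr. Growth read as absorbance at 600 nm, normalized to DMSO and equimolar FeCl3 plus clioquinol controls.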
# FUS yeast rescue – FUS proteinopathy suppression in yeast. 390,000 compounds, 0.24% hits. S. cerevisiae FUS-expressing, growth rescue, OD600, 24 h. Potency, µM (titrated, usually from 76.6 µM), usual class: activators. AID 1347120;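 also: potency is read from the fitted curve at half-maximal effect; plate controls were DMSO vehicle for no effect and reference control for full effect; nearly all actives have a fitted effect of over 55% in size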
#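 Cultures pregrown in 2.5% raffinose medium are shifted to minimal medium containing 2% galactose to express toxic FUS. Compounds are tested at several concentrations. After 24hr at 30C, growth is quantified at 600 nm absorbance.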
# aSyn rescue – rescues yeast growth from alpha-synuclein toxicity; Potency, µM (titrated, usually from 46.1 µM), without a hit: at the highest dose growth rescue (activation), hits mostly activators; AID 652106; Yeast expressing alpha-synuclein, growth rescue, BacTiter-Glo, 24 h; 370,000 compounds, 0.14% hits; also: potency is read from the fitted curve at half-maximal effect; % of control where 0% means no effect; nearly all actives have a fitted effect of over 65% in size
#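 Galactose-induced alpha-syn yeast (OD600=0.02, raffinose-pregrown) + pinned cpd, 24 hr, 30 deg C; growth by BacTiter-Glo luminescence. Growth restoration scores as activation.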
# TDP43 rescue – inhibitors of TDP-43 toxicity in yeast | TDP-43 expressing yeast growth rescue, BacTiter-Glo, 24 h | Potency, µM (doses to about 46.1 µM), for inactives: at the highest dose growth rescue (activation), most hits filed as activators | 410,000 compounds, 1.8% hits | AID 652104; also: potency is read from the fitted curve at half-maximal effect; % of control where 0% means no effect; nearly all actives have a fitted effect of over 50% in size
#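 Readout is BacTiter-Glo luminescence of cell growth, so inhibitors register as activators. TDP-43-expressing yeast at OD600=0.02 in galactose medium, after raffinose pregrowth to mid-log, were incubated with compound for 24 hr at 30 deg C.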
# Numbers without * were called inactive; i = inactive; ? = inconclusive; · = no result shown; [ ] = dose if it differs, or a comment. Unless noted, calls follow the shape of the dose curve; as a rule, active = well fitted curve in the direction sought with a large enough effect; inconclusive = small, poorly fitted or top-dose-only effect, or another doubt; inactive = no such curve, though single readings can be large; an effect the other way counts as inactive or inconclusive.
SMILES,pAkt inh,Abeta rescue,FUS yeast rescue,aSyn rescue,TDP43 rescue
CC(=NCc1cccc(Cl)c1)c1nc(-c2ccco2)oc1O,i,i,i,-2%,11µM*
O=C(N[C@H]1C/C=C\C[C@@H](CC(=O)N(CCO)Cc2ccccc2)C(=O)N[C@H](Cc2c[nH]c3ccccc23)COC1=O)OCC1c2ccccc2-c2ccccc21,i,i,20µM*,-4%,24%
Cc1cc(=O)n2nc(N(C)CC(=O)NCc3ccccc3C)sc2n1,·,i,i,·,6%
CCCCOCc1cc(CN2CCN(c3cccc(Cl)c3)CC2)c(O)c2ncccc12,·,i,?,·,-57%
CCc1nc(Oc2cccc(F)c2)c2oc3ccccc3c2n1,·,i,i,·,25%
O=[N+]([O-])c1ccccc1Oc1ccc(Cl)c2cccnc12,i,i,i,?,20µM*
CC(Oc1ccccc1Cl)C(=O)N1CCCN(C)CC1 (configuration not stated),i,i,i,-7%,-41%
Cc1ccc(Cc2c(-c3cccc(Cl)c3)nc3ccc(C)cn23)cc1,i,i,i,6%,28µM*
O=C1CC(N2CCN(c3ccc(Cl)cc3)CC2)C(=O)N1c1ccc(F)cc1 (configuration not stated),i,?,i,9%,0%
Cc1cc(NC(=O)c2cc(-c3ccc(Br)cc3)on2)nn1Cc1ccc(Cl)cc1,·,i,i,·,-4%
CCC(C)N=Cc1c(NCc2ccco2)nc2c(C)cccn2c1=O (configuration not stated),i,i,i,2%,18µM*
CC(c1ccccc1)N1CCn2c(nc3cc(NC(=O)NC4CCCCC4)ccc32)C1 (configuration not stated),i,i,11µM*,7%,-11%
COc1ccc([C@H]2/C=C\CN(C(=O)CC(C)(C)C)[C@@H](C)C(=O)N2Cc2ccc(F)cc2)cc1,i,i,i,3%,35µM*
CCCCn1nnnc1NCc1ccc(N2CCCC2)cc1,i,i,28µM*,-3%,-1%
O=C(CSc1nnc(CNc2ccc(Cl)cc2)o1)Nc1nc2c(s1)CCCC2,i,i,35µM*,-5%,19%
Cc1c(C(=O)N(Cc2ccc(N(C)C)cc2)CC2CCCO2)oc2ccc(Br)cc12 (configuration not stated),·,i,i,·,-20%
CCC(C)S(=O)(=O)c1oc(-c2cccs2)nc1S(=O)(=O)c1ccccc1 (configuration not stated),·,i,i,·,11µM*
CC1c2cc3c(cc2CCN1C(=O)c1cccc(Cl)c1)OCCCO3 (configuration not stated),·,i,i,0%,13µM*
CCOC(=O)N1CCC(NC(=O)c2ccc3c(c2)N(Cc2ccc(F)cc2)C(=O)c2ccccc2S3(=O)=O)CC1,·,i,25µM*,·,-17%
Cc1cccc(-c2nc3scc(CCNC(=O)c4ccc(Br)o4)n3n2)c1,·,i,i,·,0%[9.22 µM]
COc1cc(C(=O)OCc2cc(=O)n3ccsc3n2)cc(OC)c1OC,·,i,i,·,27%
CCc1cc2c(CN3CCN(CCO)CC3)cc(=O)oc2cc1O,-106%*,i,i,-2%,2%
O=C(/C=C/c1ccccc1)N1CCN(Cc2cc(=O)n3nc(-c4ccccc4)sc3n2)CC1,·,i,i,·,-8%
Cc1ccc(-n2c(SCC(N)=O)nc3c(oc4ccccc43)c2=O)cc1C,·,i,i,·,8%
CC1(C(=O)Nc2cccc(OC(F)(F)F)c2)Cc2c(-c3ccc4c(c3)OCO4)ccnc2O1 (configuration not stated),i,i,i,3.5µM*,0%
SMILES,pAkt inh,Abeta rescue,FUS yeast rescue,aSyn rescue,TDP43 rescue
COc1ccccc1CNC(=O)CCS(=O)(=O)c1ccc2c(c1)oc(=O)n2C,·,i,i,·,13%
C=CCc1cccc(/C=N/NC(=O)c2ccccc2OC)c1O,i,i,i,2%,16µM*
CCN(C(=O)Cn1cnc2onc(-c3ccc(F)cc3)c2c1=O)c1cc(C)ccc1C,·,i,i,-17%,19%
N.N.N.N.N.N.N.N.N.N.N.N.N.N.O.O.[Ru+4].[Ru+5].[Ru+5],·,·,·,-69%,·
CN1/C(=C\C(=O)c2cccs2)Sc2ccccc21,-104%*,i[9.22 µM],i,-15%,-34%
COc1ccc([C@H]2CC(=O)C=C(c3cccc(OC)c3OC)C2)cc1OC,i,?,i,0%,22µM*
Cc1ccc2c(Cl)cc(Cl)c(OCC(=O)O)c2n1,i,i,i,-8%,14µM*
COc1ccc(-c2nc3ccc(C)cn3c2Cc2cccc(F)c2)cc1OC,i,i,i,0%,13%
CCNc1ccc(-c2nc(-c3ccco3)no2)cc1[N+](=O)[O-],·,i,i,·,10%
CC1(C(=O)OCC(=O)NCc2ccc(Cl)cc2)CC1(Cl)Cl (configuration not stated),i,i,·,10%,14µM*
COc1ccccc1N1CCN(C(=O)Cn2c(=O)nc(-c3ccccc3)c3cc(Cl)ccc32)CC1,·,i,i,·,17%

# Screens as filed in PubChem BioAssay.
